Measurements: PubChem BioAssay AID651718 (The Scripps Research Institute Molecular Screening Center, 2012)
Out of some 360,000 compounds screened, about 2,700 (0.75%) were called active. This is one part of a sample in which actives are shown more often than they occur. Rule as the data show it: active = inhibition above about 4.5%; inactive = the rest.

These compounds were tested on Methionine sulfoxide reductase A (Bos taurus) (assay: bovine MsrA enzyme inhibitors, primary screen, biochemical, absorbance, HTS (AID 651718;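 also: 0% = vehicle wells with enzyme and 100% = reference inhibitor wells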)). Conditions: purified bovine MsrA, absorbance read-out; at 15.5 µM; active compounds read high.

Row | SMILES | inhibition
1 | Cc1oc2c(c1C(=O)N1CCOCC1)C(=O)c1ccccc1C2=O | 14.1% (active)
2 | CC1(C)OC(=O)C2=C(CC(CCc3ccccc3)OC2c2ccc(Cl)cc2)O1 (stereo unspecified) | 0.43% (inactive)
3 | COC(=O)[C@]12C[C@H](CC(=O)NCc3ccc(OC)c(OC)c3)C(=O)N(Cc3ccccc3)C1=C[C@H](C(C)C)O[C@@H]2C1CC1 | 0.87% (inactive)
4 | Cn1ccs/c1=N\S(=O)(=O)c1ccc(C(C)(C)C)cc1 | -0.4% (inactive)
5 | Cc1ccc(C)c(CN2CCC(CNC(=O)C3CCCN(c4ncnc5c4nc4n5CCCCC4)C3)CC2)c1 (stereo unspecified) | 1.23% (inactive)
6 | CC1(C)CC(=O)C=C(c2ccc3ncccc3c2)C1 | 0.6% (inactive)
7 | Cc1cc(C)c2cc(C#N)c(N3CCNCC3)nc2c1 | 0.05% (inactive)
8 | Cc1ccc(S(=O)(=O)N(C)c2ccc(OCC(=O)OCC(=O)N(CC#N)c3ccccc3)cc2)cc1 | 0.73% (inactive)
9 | Cc1ccc(C(=O)Nc2ccccc2-c2ccccc2)cc1S(=O)(=O)Nc1ccccc1 | 4.76% (active)
10 | Cc1cc(C)cc(OCC(=O)NNC(=O)c2cc3ccccc3oc2=O)c1 | 0.25% (inactive)
11 | CN(C)S(=O)(=O)c1cccc(NC(=S)N/N=C/C(=O)c2ccccc2)c1 | 1.15% (inactive)
12 | C[C@@H](CN1C2=NC[C@@H](Cc3ccccc3)N2C[C@H]1Cc1ccc(O)cc1)NC(=O)CCC1CCCCC1 | -0.6% (inactive)
13 | Oc1ccc(/C=N/Nc2ccc(C(F)(F)F)cn2)cc1O | 7.63% (active)
14 | Cc1cc(NCCc2c[nH]c3ccccc23)ccc1Oc1cccnc1 | -0.9% (inactive)
15 | O=S1(=O)c2ccc(Br)cc2-n2nncc2CN1Cc1cccc(Cl)c1 | 0.62% (inactive)
16 | CCOC(=O)N1CCN(C(=O)C[C@H]2C[C@@]3(C(=O)OC)C(=C[C@H](C4CCCC4)O[C@@H]3C)N(Cc3ccccc3)C2=O)CC1 | -0.08% (inactive)
17 | Cc1ccc(NNC(=O)c2cccs2)cc1Cl | -0.8% (inactive)
18 | Nc1ccn([C@@H]2O[C@H](C(=O)N[C@H]3CCCCNC3=O)[C@@H](O)[C@H]2O)c(=O)n1 | -0.17% (inactive)
19 | Clc1cc(-c2ccc(/C=N/n3cnnc3)o2)ccc1Br | 0.91% (inactive)

Row | SMILES | inhibition
20 | Cc1c(C(=O)OCC(=O)N2CCCC2=O)oc2ccccc12 | -1.01% (inactive)
21 | Cc1ccc(S(=O)(=O)c2c(N)n(C)c3nc4ccccc4nc23)cc1 | 4.64% (active)
22 | O=C(N[C@H](Cc1ccccc1)C(=O)N1CCCN(Cc2cccs2)CC1)[C@H]1O[C@@H](n2ccc(=O)[nH]c2=O)[C@H](O)[C@@H]1O | 0.08% (inactive)
23 | COc1ccc(OC)c(C2C3=C(N=c4s/c(=C\c5cccc(O)c5)c(=O)n42)c2ccccc2CC3)c1 (stereo unspecified) | 5.07% (active)
24 | O=C(NC(Cc1ccccc1)C(=O)O)/C(=C\c1ccccc1)NC(=O)c1ccco1 (stereo unspecified) | -0.85% (inactive)
25 | COC(=O)Cc1nnn2c1[C@H](C)[C@H](c1ccccc1[N+](=O)[O-])OCC2 | 0.24% (inactive)
26 | CC(C)[C@@H](C)/C=C/[C@@H](C)[C@H]1CC[C@@H]2[C@]1(C)CCC1[C@]23C=C[C@]2(C[C@@H](O)CC[C@]12C)N(c1ccc([N+](=O)[O-])cn1)O3 (stereo partly specified) | -1.75% (inactive)
27 | Cc1cccc(C)c1NC(=O)C(Cl)C(=O)c1ccccc1 (stereo unspecified) | -0.19% (inactive)
28 | Clc1cccc2c1C1CC2CCN1Cc1ccccc1 (stereo unspecified) | -1.2% (inactive)
29 | CC(=O)c1ccc(S(=O)(=O)N2CCN(c3nc4c(C)c(C)ccc4cc3C#N)CC2)cc1 | 0.77% (inactive)
30 | COC(=O)[C@]1(Cc2ccccc2)NC=C(C(=O)c2ccccc2)[C@@H]1c1cccc(OC)c1 | 1.03% (inactive)
31 | COC(=O)c1c(-c2ccc(OC)cc2)c2c(c3c4cc(OC)ccc4n(S(=O)(=O)c4ccc(F)cc4)c13)C(=O)N(C)C2 | 1.35% (inactive)
32 | CC(=O)c1sc2nc(SCC(=O)N3CCCCC3)[nH]c(=O)c2c1C | 6.38% (active)
33 | CCOC(=O)N1CCN(C(=O)CSc2nc(C)nc3c2c(=O)n(C)c(=O)n3C)CC1 | -1.46% (inactive)
34 | Cc1ccc(CSc2nsc(C)c2C#N)cc1 | 0.38% (inactive)
35 | CCOC(=O)C1=CCC2C(=O)N(Cc3ccccc3)C(=O)C12 (stereo unspecified) | -0.57% (inactive)
36 | N#Cc1c(N)nc2c3c(sc(=N)c2c1N)NC(=O)CC3c1ccccc1Cl (stereo unspecified) | 6.25% (active)
37 | COc1ccc(CCNC(=O)c2ccccc2-c2ccccc2C(=O)O)cc1OC | -1.11% (inactive)
38 | CCOc1cc(/C=N/NC(=O)c2cccc(S(=O)(=O)N3CCOCC3)c2)ccc1OCC(=O)N(C)C | 4.25% (inactive)

Row | SMILES | inhibition
39 | COc1cc(/C=N/NC(=O)Nc2ccccc2)ccc1OCCOc1ccccc1C | 0.83% (inactive)
40 | CN1C(=O)CN2CCc3ccccc3C2c2cc(Cl)ccc21 (stereo unspecified) | 1.04% (inactive)
41 | CC[C@H](C)[C@H]1CNC(=O)C(=O)N1CC1CCN(CCc2ccc(OC)c(OC)c2)CC1 | -0.53% (inactive)
42 | CCc1nnc(NS(=O)(=O)c2ccc(NC(=O)c3cccc(OC(F)(F)C(F)F)c3)cc2)s1 | -0.35% (inactive)
43 | O=C(Cc1ccc([N+](=O)[O-])cc1)N/N=C/c1ccco1 | 1.04% (inactive)
44 | CC(C)OCCCNC(=O)CNC(=O)c1cccs1 | 0.37% (inactive)
45 | COC(=O)Nc1nc2ccc(C(=O)C3CC3)cc2[nH]1 | 1.54% (inactive)
46 | O=C(NCc1ccccc1)[C@H]1CCCN1C(=O)[C@H]1CCCN1C(=O)c1cc(F)cc(F)c1 | 0.16% (inactive)
47 | Cc1ccc(C(=O)N/N=C/c2sc(=O)n(Cc3cccc(C(=O)O)c3)c2Cl)cc1 | 6.02% (active)
48 | Cn1nc(C(F)(F)F)c2cc(C(=O)N3CCOCC3)sc21 | -0.18% (inactive)
49 | COc1ccccc1C(=O)N/C(=C/c1ccc2c(c1)OCO2)C(=O)Nc1cccc(C(=O)O)c1 | 5.04% (active)
50 | COc1cccc(CC(=O)N2CCN(C(=O)C(=O)c3cccc(C(F)(F)F)c3)CC2)c1 | -0.48% (inactive)
51 | COc1ccc(CCNC(=O)CCc2ccccc2O)cc1OC | -1.41% (inactive)
52 | CCCCc1cc(=O)oc2cc(C)cc(OCc3nn[nH]n3)c12 | 2.46% (inactive)
53 | S=c1[nH]nc(-c2ccccc2)n1/N=C/c1c[nH]c2ccccc12 | 5.73% (active)
54 | COC(=O)C1=C(C)N(Cc2ccc(C(F)(F)F)cc2)C(=NCc2ccc(C(F)(F)F)cc2)NC1c1cccc(Cl)c1 (stereo unspecified) | -2.13% (inactive)
55 | C=CCNC(=S)N/N=C/c1ccc(C)s1 | 4.91% (active)
56 | CCOC(=O)CNC(=O)N(C)[C@H]1C[C@H]2c3[nH]c4c(-c5ccc6c(c5)OCO6)cccc4c3CCN2C(=O)[C@H]1[C@H](C)O | 0.91% (inactive)
